Laboratory results reported in PubChem BioAssay.
Active and inactive are the calls of the source. Unless noted, no rule for the calls is given here.

Experiments:
[1] = test system: Wnt5a (protein binding on small-molecule microarray); test: Wnt5a binders on small-molecule microarray, primary screen, biophysical, 635/667 nm fluorescence (AID 1142); settings: 635 nm fluorescence, higher = more signal;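 also: fluorescence read at 667 nm with signal to noise per printed feature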
[2] = cell viability in Huh7 cells, primary screen, cytotoxicity control for HCV replication inhibitor project, CellTiter-Glo luminescence, basal, 48 h (AID 1143); settings: Huh7 HCV replicon, higher = more signal, called active from +8 up or from −8 down;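 also: Huh7 hepatoma cells carrying a hepatitis C replication reporter with no stimulus; test concentration not given here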
[3] = P. aeruginosa biofilm formation inhibitors, primary screen, PAO1 strain, BacTiter-Glo luminescence, LB-PBS (AID 1144); settings: 12 h, higher = more signal
[4] = CREB reporter modulators without forskolin, primary screen, cell-based, PC12, CRE-LacZ reporter, unstimulated (AID 1145); settings: no forskolin, luminescence, 4.5 h, higher = more signal, called active from +8 up or from −8 down
[5] = CREB reporter modulators under forskolin, primary screen, cell-based, PC12, CRE-LacZ reporter, forskolin-stimulated (AID 1146); settings: luminescence, 4.5 h, higher = more signal, called active from +8 up or from −8 down;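 also: PC12 cells with 6xCRE LacZ reporter stimulated by forskolin 10 µM; beta-galactosidase reporter signal reflecting CREB driven transcription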
[6] = molecular target: Streptavidin (Streptomyces avidinii) (UniProt P22629); test: streptavidin binders on small-molecule microarray, primary screen, artefact control for SMM compound annotation, biophysical, 635/667 nm fluorescence (AID 1147); settings: streptavidin binding, higher = more signal;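 also: signal reflects streptavidin binding to arrayed compounds as a control protein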
[7] = small-molecule binders of probe aInhba, primary screen, biochemical, small-molecule microarray, 635/667 nm fluorescence (AID 1148); settings: higher = more signal;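 also: score merges 667nm spot fluorescence with signal-to-noise for antibody binding to printed compounds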
Torsin-1A (Homo sapiens) [8] = molecular target: Torsin-1A (Homo sapiens) (UniProt O14656); test: torsin A binders from cell lysate, primary screen, small-molecule microarray, wild-type, 635/667 nm (AID 1149); settings: COS7 hTOR1A-WT lysate, 635 nm fluorescence, higher = more signal
Torsin-1A (Homo sapiens) [9] = molecular target: Torsin-1A (Homo sapiens) (UniProt O14656); test: small-molecule binders of mutant TOR1A in lysate, primary screen, cell lysate, small-molecule microarray, COS7 lysate, 635/667 nm fluorescence (AID 1150); settings: COS7 hTOR1A mutant lysate, 635 nm fluorescence, higher = more signal;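 also: score pools 667 nm emission and signal to noise measuring lysate protein binding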
[10] = test system: Sonic hedgehog protein (Shh); test: small-molecule binders of Shh protein, primary screen, biochemical, small-molecule microarray, 635/667 nm fluorescence (AID 1151); settings: small-molecule microarray binding, 635 nm fluorescence; higher = more signal;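 also: Shh protein binding to compounds spotted on small-molecule microarray slides; score combines spot fluorescence intensity with signal-to-noise across triplicate slides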
[11] = E. coli DRC41 culture turbidity changes, primary screen, E. coli filamentation inducer project, strain DRC41, OD650, 48 h (AID 1152);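 also: E. coli MC1000 strain DRC41 lacking acrAB efflux pump and sulA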; settings: E. coli DRC41 (acrAB sulA), higher = more signal, called active from +8 up or from −8 down
[12] = small-molecule binders of probe aLefty1, primary screen, biochemical, small-molecule microarray, 635/667 nm fluorescence (AID 1153); settings: higher = more signal;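 also: score merges spot fluorescence with signal-to-noise ratio from the scanned slide images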
[13] = PSAC antagonists in infected red cells, primary screen, cell-based, P. falciparum Indochina, OD700, 1 h (AID 1154); settings: P. falciparum Indochina infected RBC osmotic lysis, higher = more signal, called active from +8 up or from −8 down
[14] = PSAC antagonists in infected red cells, primary screen, cell-based, P. falciparum Indochina, OD700, 2 h (AID 1155);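 also: lysis reports solute entry through the parasite surface anion channel PSAC; channel blockers reduce lysis of infected cells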; settings: P. falciparum Indochina infected erythrocytes, osmotic lysis OD700; higher = more signal, called active from +8 up or from −8 down
[15] = osmotic lysis modulators in infected erythrocytes, primary screen, PSAC antagonist project, cell-based, P. falciparum Indochina, OD700, 3 h (AID 1156); settings: higher = more signal, called active from +8 up or from −8 down
[16] = PSAC antagonists in infected red cells, primary screen, cell-based, P. falciparum Indochina, OD700, 18 h (AID 1157); settings: P. falciparum Indochina infected erythrocytes, osmotic lysis OD700, 18 h; higher = more signal, called active from +8 up or from −8 down
[17] = modulators of S6 phosphorylation in cells, primary screen, cell-based, A549, cytoblot, luminescence, serum-stimulated (AID 1158); settings: A549 phospho-S6 cytoblot, 5 h, higher = more signal;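 also: serum-stimulated A549 lung adenocarcinoma cells; signal is phosphorylated S6 detected by cytoblot immunostaining with HRP secondary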
[18] = molecular target: NADPH oxidase 2 (Homo sapiens) (UniProt P04839); test: NOX2-dependent H2O2 signal modulators, primary screen, NOX inhibitor project, cell-based, HEK293-NOX2, PMA-stimulated, Amplex Red fluorescence (AID 1159); settings: 45 min, higher = more signal, called active from +8 up or from −8 down; also: test concentration not given here
[19] = molecular target: NADPH oxidase 4 (Homo sapiens) (UniProt Q9NPH5); test: NOX4-dependent H2O2 signal modulators, primary screen, NOX inhibitor project, cell-based, HEK293-NOX4, tetracycline-induced, Amplex Red fluorescence (AID 1160); settings: 45 min, higher = more signal, called active from +8 up or from −8 down
[20] = molecular target: NADPH oxidase 5 (Homo sapiens) (UniProt Q96PH1); test: NOX5-dependent H2O2 signal modulators, primary screen, NOX inhibitor project, cell-based, HEK293-NOX5, Amplex Red fluorescence (AID 1161); settings: HEK293-NOX5, ionomycin, 45 min, higher = more signal
Sequence of NADPH oxidase 5 (Homo sapiens) (Q96PH1 whole entry, looked up): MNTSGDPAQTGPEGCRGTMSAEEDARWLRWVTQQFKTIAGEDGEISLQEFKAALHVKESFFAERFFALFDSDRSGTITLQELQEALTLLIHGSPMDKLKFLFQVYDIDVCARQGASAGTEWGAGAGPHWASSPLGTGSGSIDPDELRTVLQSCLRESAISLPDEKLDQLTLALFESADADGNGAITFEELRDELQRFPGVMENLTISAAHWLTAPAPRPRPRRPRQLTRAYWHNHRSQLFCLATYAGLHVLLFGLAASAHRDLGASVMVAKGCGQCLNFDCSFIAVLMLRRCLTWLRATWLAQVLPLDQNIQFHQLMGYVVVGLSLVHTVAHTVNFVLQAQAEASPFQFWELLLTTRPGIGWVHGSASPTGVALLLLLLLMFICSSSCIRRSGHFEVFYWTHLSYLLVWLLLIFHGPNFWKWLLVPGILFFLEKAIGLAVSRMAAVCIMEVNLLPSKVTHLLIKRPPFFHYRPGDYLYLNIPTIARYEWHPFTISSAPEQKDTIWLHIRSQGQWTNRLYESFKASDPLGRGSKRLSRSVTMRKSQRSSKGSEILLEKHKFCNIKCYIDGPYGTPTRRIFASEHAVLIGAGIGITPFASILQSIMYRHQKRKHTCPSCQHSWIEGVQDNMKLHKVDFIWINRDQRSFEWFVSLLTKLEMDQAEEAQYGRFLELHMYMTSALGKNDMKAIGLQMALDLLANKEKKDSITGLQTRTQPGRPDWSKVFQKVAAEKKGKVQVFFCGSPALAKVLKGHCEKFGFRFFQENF

Sequence of NADPH oxidase 2 (Homo sapiens) (P04839 whole entry, looked up): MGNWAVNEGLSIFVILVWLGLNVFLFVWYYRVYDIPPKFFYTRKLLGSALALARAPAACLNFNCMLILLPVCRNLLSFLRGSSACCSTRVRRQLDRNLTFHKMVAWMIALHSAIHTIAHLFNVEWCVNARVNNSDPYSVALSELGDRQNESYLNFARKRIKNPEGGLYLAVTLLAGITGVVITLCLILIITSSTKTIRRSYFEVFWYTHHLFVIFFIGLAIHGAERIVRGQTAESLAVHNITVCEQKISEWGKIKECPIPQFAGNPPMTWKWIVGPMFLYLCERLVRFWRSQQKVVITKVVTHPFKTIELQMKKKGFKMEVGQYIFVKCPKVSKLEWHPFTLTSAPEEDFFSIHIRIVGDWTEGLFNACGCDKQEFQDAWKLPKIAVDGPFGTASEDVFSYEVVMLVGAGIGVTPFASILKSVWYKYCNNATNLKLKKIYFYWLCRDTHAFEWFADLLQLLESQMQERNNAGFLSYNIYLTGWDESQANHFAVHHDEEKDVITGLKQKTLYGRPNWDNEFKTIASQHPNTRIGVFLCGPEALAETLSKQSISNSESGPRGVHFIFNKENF
Sequence of NADPH oxidase 4 (Homo sapiens) (Q9NPH5 whole entry, looked up): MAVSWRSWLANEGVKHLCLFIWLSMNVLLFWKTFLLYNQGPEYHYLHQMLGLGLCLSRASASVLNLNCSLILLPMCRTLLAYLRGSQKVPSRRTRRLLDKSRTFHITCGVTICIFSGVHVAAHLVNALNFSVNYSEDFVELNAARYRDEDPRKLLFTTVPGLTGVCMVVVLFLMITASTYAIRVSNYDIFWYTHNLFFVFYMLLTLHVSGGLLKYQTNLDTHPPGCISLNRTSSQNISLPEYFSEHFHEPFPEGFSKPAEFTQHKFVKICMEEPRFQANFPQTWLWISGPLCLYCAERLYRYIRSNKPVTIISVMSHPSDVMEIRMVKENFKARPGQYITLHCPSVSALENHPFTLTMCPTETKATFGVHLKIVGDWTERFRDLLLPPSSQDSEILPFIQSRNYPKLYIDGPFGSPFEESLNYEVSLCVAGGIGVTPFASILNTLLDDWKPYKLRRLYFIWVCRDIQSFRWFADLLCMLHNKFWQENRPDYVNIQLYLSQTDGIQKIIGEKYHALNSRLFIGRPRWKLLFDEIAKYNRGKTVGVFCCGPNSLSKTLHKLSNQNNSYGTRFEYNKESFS
Sequence of Torsin-1A (Homo sapiens) (O14656 whole entry, looked up): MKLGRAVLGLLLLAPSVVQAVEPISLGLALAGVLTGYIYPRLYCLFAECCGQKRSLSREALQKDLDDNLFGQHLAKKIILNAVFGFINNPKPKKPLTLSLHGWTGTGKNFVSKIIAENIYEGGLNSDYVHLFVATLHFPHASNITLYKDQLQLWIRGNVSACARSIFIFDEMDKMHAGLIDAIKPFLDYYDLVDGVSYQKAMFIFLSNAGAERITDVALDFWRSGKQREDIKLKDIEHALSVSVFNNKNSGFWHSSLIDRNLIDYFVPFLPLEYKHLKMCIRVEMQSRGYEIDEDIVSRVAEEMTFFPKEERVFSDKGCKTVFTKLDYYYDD
Sequence of Streptavidin (Streptomyces avidinii) (P22629 whole entry, looked up): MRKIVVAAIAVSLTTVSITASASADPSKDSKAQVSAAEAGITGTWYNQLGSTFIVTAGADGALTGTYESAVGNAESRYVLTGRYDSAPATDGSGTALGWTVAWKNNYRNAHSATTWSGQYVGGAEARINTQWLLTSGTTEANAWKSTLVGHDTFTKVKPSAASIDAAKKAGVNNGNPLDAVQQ

O=C1O[C@H](c2ccccc2)[C@H](c2ccccc2)N2[C@H]1[C@@H](C(=O)O)[C@]1(C(=O)Nc3ccc(C#CCCO)cc31)[C@H]2c1ccc(OCCO)cc1
composite z-score [1]: 0.48
z-score [2]: -0.33 (inactive)
z-score [3]: 0.982 (inactive)
z-score [4]: 1.17 (inactive)
z-score [5]: 0.147 (inactive)
composite z-score [6]: 0.468
composite z-score [7]: 0.0082
composite z-score (Torsin-1A (Homo sapiens) [8]): 0.865
composite z-score (Torsin-1A (Homo sapiens) [9]): 1.08
composite z-score [10]: 0.314
z-score [11]: 0.761 (inactive)
composite z-score [12]: 0.154
z-score [13]: 4.88 (inactive)
z-score [14]: 0.927 (inactive)
z-score [15]: 0.232 (inactive)
z-score [16]: 0.138 (inactive)
z-score [17]: 0.112
z-score [18]: 1.43 (inactive)
z-score [19]: 1.21 (inactive)
z-score [20]: 0.51

COc1ccc(C(=O)Nc2ccc3c(c2)[C@@]2(O[C@H](CCO)[C@@H]([Si](C)(C)c4ccc(OC)cc4)[C@@H]2C)C(=O)N3Cc2ccccc2)cc1
composite z-score [1]: 0.0753
z-score [2]: -8.09 (active)
z-score [3]: -0.0986 (inactive)
z-score [4]: 5.6 (inactive)
z-score [5]: -0.352 (inactive)
composite z-score [6]: 0.0576
composite z-score [7]: 0.288
composite z-score (Torsin-1A (Homo sapiens) [8]): -0.193
composite z-score (Torsin-1A (Homo sapiens) [9]): 0.46
composite z-score [10]: 1.93
z-score [11]: -0.134 (inactive)
composite z-score [12]: 0.778
z-score [13]: 3.2 (inactive)
z-score [14]: 0.98 (inactive)
z-score [15]: 0.768 (inactive)
z-score [16]: -0.188 (inactive)
z-score [17]: 0.721
z-score [18]: -4.96 (inactive)
z-score [19]: -1.62 (inactive)
z-score [20]: 0.371

O=C1C2C=CC(C(O)c3ccc([N+](=O)[O-])cc3)N(Nc3ccccc3F)C2C(=O)N1c1ccccc1 (stereo not given)
composite z-score [1]: 0.164
z-score [2]: -0.631 (inactive)
z-score [3]: -0.242 (inactive)
z-score [4]: 0.743 (inactive)
z-score [5]: 0.402 (inactive)
composite z-score [6]: 0.428
composite z-score [7]: 0.0028
composite z-score (Torsin-1A (Homo sapiens) [8]): 0.16
composite z-score (Torsin-1A (Homo sapiens) [9]): 0.52
composite z-score [10]: -0.449
z-score [11]: -1.36 (inactive)
composite z-score [12]: 0.0625
z-score [13]: 9.91 (active)
z-score [14]: 0.885 (inactive)
z-score [15]: 0.458 (inactive)
z-score [16]: 0.586 (inactive)
z-score [17]: -0.888
z-score [18]: -2.54 (inactive)
z-score [19]: -4.13 (inactive)
z-score [20]: -3.11

CCCCCCc1nc(Cc2cc(OC)c(OC)c(OC)c2)cc2c1[Si](C(C)C)(C(C)C)O[C@H]2c1ccccc1
composite z-score [1]: -0.0493
z-score [2]: -2.1 (inactive)
z-score [3]: 0.129 (inactive)
z-score [4]: 0.367 (inactive)
z-score [5]: 0.0748 (inactive)
composite z-score [6]: 0.0406
composite z-score [7]: -0.154
composite z-score (Torsin-1A (Homo sapiens) [8]): 0.128
composite z-score (Torsin-1A (Homo sapiens) [9]): -0.155
composite z-score [10]: 1.19
z-score [11]: -1.42 (inactive)
composite z-score [12]: 0.092
z-score [13]: 0.612 (inactive)
z-score [14]: 0.482 (inactive)
z-score [15]: 0.491 (inactive)
z-score [16]: -0.23 (inactive)
z-score [17]: -0.147
z-score [18]: -0.472 (inactive)
z-score [19]: -0.137 (inactive)
z-score [20]: -1.73

CCCCC(O)C1C=CC2C(=O)N(c3ccccc3)C(=O)C2N1Nc1ccc(C#N)cc1 (stereo not given)
composite z-score [1]: -0.0416
z-score [2]: 0.739 (inactive)
z-score [3]: -1.25 (inactive)
z-score [4]: 0.632 (inactive)
z-score [5]: 0.719 (inactive)
composite z-score [6]: 0.718
composite z-score [7]: 0.545
composite z-score (Torsin-1A (Homo sapiens) [8]): 0.242
composite z-score (Torsin-1A (Homo sapiens) [9]): 0.179
composite z-score [10]: -0.492
z-score [11]: -0.964 (inactive)
composite z-score [12]: 0.598
z-score [13]: 16.7 (active)
z-score [14]: 2.94 (inactive)
z-score [15]: 2.36 (inactive)
z-score [16]: 1.39 (inactive)
z-score [17]: -0.809
z-score [18]: -0.444 (inactive)
z-score [19]: -4.26 (inactive)
z-score [20]: -1.98

C=CCNC(=O)[C@@H]1[C@H]2C(=O)O[C@H](c3ccccc3)[C@H](c3ccccc3)N2[C@H](c2ccc(OCCO)cc2)[C@@]12C(=O)Nc1ccc(C#CC3(O)CCCCCC3)cc12
composite z-score [1]: 0.407
z-score [2]: -5.36 (inactive)
z-score [3]: -1.17 (inactive)
z-score [4]: 0.155 (inactive)
z-score [5]: 0.856 (inactive)
composite z-score [6]: 0.981
composite z-score [7]: 0.0082
composite z-score (Torsin-1A (Homo sapiens) [8]): 0.507
composite z-score (Torsin-1A (Homo sapiens) [9]): 0.827
composite z-score [10]: 0.938
z-score [11]: 0.668 (inactive)
composite z-score [12]: 0.239
z-score [13]: 4.16 (inactive)
z-score [14]: 0.444 (inactive)
z-score [15]: 1.02 (inactive)
z-score [16]: -0.882 (inactive)
z-score [17]: 1.35
z-score [18]: 0.385 (inactive)
z-score [19]: -1.05 (inactive)
z-score [20]: -1.63

O=C1O[C@@H](c2ccccc2)[C@@H](c2ccccc2)N2[C@@H](c3ccccc3OCCO)[C@]3(C(=O)Nc4ccc(C#CCCO)cc43)[C@@H](C(=O)NC[C@H](O)c3ccccc3)[C@H]12
composite z-score [1]: 0.381
z-score [2]: -0.908 (inactive)
z-score [3]: 0.191 (inactive)
z-score [4]: -0.402 (inactive)
z-score [5]: 0.717 (inactive)
composite z-score [6]: 1.63
composite z-score [7]: 1.17
composite z-score (Torsin-1A (Homo sapiens) [8]): 1.49
composite z-score (Torsin-1A (Homo sapiens) [9]): 1.86
composite z-score [10]: 1.94
z-score [11]: 0.54 (inactive)
composite z-score [12]: 1.63
z-score [13]: 1.54 (inactive)
z-score [14]: 0.913 (inactive)
z-score [15]: -1.33 (inactive)
z-score [16]: 1.28 (inactive)
z-score [17]: -0.471
z-score [18]: 1.59 (inactive)
z-score [19]: 0.462 (inactive)
z-score [20]: 0.689

CC(C)NC(=O)[C@@]1(c2ccc([N+](=O)[O-])cc2)CC(=O)N(CC23CC4CC(CC(C4)C2)C3)[C@@H]1c1ccc(CO)cc1
composite z-score [1]: 0.821
z-score [2]: -4.42 (inactive)
z-score [3]: -0.336 (inactive)
z-score [4]: 0.362 (inactive)
z-score [5]: 0.795 (inactive)
composite z-score [6]: 0.771
composite z-score [7]: 1.19
composite z-score (Torsin-1A (Homo sapiens) [8]): 1.17
composite z-score (Torsin-1A (Homo sapiens) [9]): 1.36
composite z-score [10]: 1.95
z-score [11]: -0.323 (inactive)
composite z-score [12]: 1.56
z-score [13]: 2.3 (inactive)
z-score [14]: 0.814 (inactive)
z-score [15]: 1.86 (inactive)
z-score [16]: 0.204 (inactive)
z-score [17]: -0.248
z-score [18]: -0.108 (inactive)
z-score [19]: -1.02 (inactive)
z-score [20]: -0.0647
